Experimental data as given in PubChem BioAssay (Tox21).
Inconclusive results are not listed. Active and inactive are the calls of the source. Unless noted, calls follow the shape of the dose curve; as a rule, active = well fitted curve in the direction sought with a large enough effect in the repeat runs; inconclusive = weak or mixed curves; inactive = no such curve, though single readings can be large; an effect the other way counts as inactive or inconclusive.

Columns and labels:
[1] = qHTS assay to identify small molecule agonists of the TGF-beta/Smad signaling pathway - cell viability counter screen (AID 1346829); also: top concentration of the series differs between compounds; nearly all actives have a fitted effect of over 45% in size
Summary of the method: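 Compound-treated SBE-bla HEK 293T cells (5 hr, 37 C) were assessed for viability with CellTiter-Glo in parallel with the reporter read.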

[2] = qHTS assay to identify small molecule agonists of the TGF-beta/Smad signaling pathway (AID 1346859; active = well fitted activation curve with a large enough effect in the signal ratio in the repeat runs, not every such curve was filed as active; the % refers to the signal ratio; also: series mostly up to about 77 µM)
Summary of the method: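 Dual-wavelength fluorescence (460/530 nm emission) quantified beta-lactamase expression under the Smad binding element in HEK 293T cells following 5 hr compound treatment at 37 C.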

[3] = Human pregnane X receptor (PXR) small molecule agonists, qHTS cell viability counter screen (AID 1346977); also: nearly all actives have a fitted effect of over 50% in size
Summary of the method: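 HepG2 cells stably carrying the PXR-Luc reporter are cultured with 5% charcoal-stripped FBS and treated with compounds for 24hr. CellTiter-Fluor is added at 23hr and fluorescence is read after 1hr.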

[4] = Caspase-3/7 induction in HepG2 cells by small molecules, qHTS assay (AID 1346978); also: nearly all actives have a fitted effect of over 15% in size
Summary of the method: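 Wild-type HepG2 cells (2,000/well) were settled 5 h at 37 C, 5% CO2, then exposed to compounds in DMSO for 17 h. Caspase-3/7 activity was read by luminescence 30 min after adding Caspase-Glo 3/7 reagent at room temperature.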

[5] = Caspase-3/7 induction in CHO-K1 cells by small molecules, qHTS cell viability counter screen (AID 1346979); also: nearly all actives have a fitted effect of over 35% in size
Summary of the method: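 Seeding: 1,500 CHO-K1 cells/well. Rest: 5hr, 37C. Treatment: compounds in DMSO, 16hr. Read: CellTiter-Fluor, 1hr, fluorescence.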

[6] = Caspase-3/7 induction in CHO-K1 cells by small molecules, qHTS assay (AID 1346980); also: nearly all actives have a fitted effect of over 15% in size
Summary of the method: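 Wild-type cells were seeded at 1,500 per well and settled 5 hr at 37 C, 5% CO2, then exposed to DMSO-dissolved compounds for 17 hr. Caspase-Glo 3/7 reagent was added, and luminescence was read after 30min at room temperature.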

[7] = Caspase-3/7 induction in HepG2 cells by small molecules, qHTS cell viability counter screen (AID 1346981); also: series mostly up to about 92 µM; nearly all actives have a fitted effect of over 30% in size
Summary of the method: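 Fluorescence read-out of live-cell protease activity (CellTiter-Fluor) after 1 hr with reagent. This was measured in the same wells as the caspase-3/7 luminescence, on HepG2 cells exposed to DMSO-dissolved compounds for 16 hr at 37 C.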

[8] = molecular target: Nuclear receptor subfamily 1 group I member 2 (Homo sapiens) (UniProt O75469); test: Human pregnane X receptor (PXR) small molecule agonists, qHTS assay (AID 1346982); also: nearly all actives have a fitted effect of over 35% in size
Chain of Nuclear receptor subfamily 1 group I member 2 (Homo sapiens) (O75469 whole entry, looked up): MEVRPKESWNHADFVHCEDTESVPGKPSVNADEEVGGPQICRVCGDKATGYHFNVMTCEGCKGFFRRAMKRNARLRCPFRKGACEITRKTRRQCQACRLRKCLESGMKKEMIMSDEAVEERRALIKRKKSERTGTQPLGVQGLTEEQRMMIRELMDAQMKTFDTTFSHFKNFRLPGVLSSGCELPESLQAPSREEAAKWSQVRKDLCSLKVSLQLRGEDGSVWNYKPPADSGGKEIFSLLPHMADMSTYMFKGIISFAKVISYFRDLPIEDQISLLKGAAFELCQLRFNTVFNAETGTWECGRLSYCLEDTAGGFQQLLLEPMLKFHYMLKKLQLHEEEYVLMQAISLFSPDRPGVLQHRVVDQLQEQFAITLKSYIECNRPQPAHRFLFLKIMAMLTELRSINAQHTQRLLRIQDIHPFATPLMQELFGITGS
Summary of the method: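 HepG2 PXR-Luc reporter line, 5% charcoal-stripped FBS; 5 hr pre-incubation, compound (DMSO) 24 hr at 37 C/5% CO2; ONE-Glo 30 min RT; luminescence read-out.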
% is scaled to controls: 0 for no effect and ±100 for the full control effect.

COc1cc2c3cc1Oc1cc(ccc1O)C[C@@H]1c4c(cc(OC)c(O)c4Oc4ccc(cc4)C[C@@H]3N(C)CC2)CC[N+]1(C)C
inactive: outcome [1] | outcome [2] | Potency [3] | outcome [4] | Potency [5] | outcome [6] | Potency [7] | Potency [8]

CCCCCCCCCCC
inactive: outcome [1] | outcome [2] | Potency [3] | outcome [4] | Potency [5] | outcome [6] | Potency [7] | Potency [8]

Cc1cc(C)cc([N+](=O)[O-])c1
inactive: outcome [1] | outcome [2] | Potency [3] | outcome [4] | outcome [6] | Potency [7] | Potency [8]

O=CO
inactive: activity change, negative = cytotoxicity [1] 8.49% [at 6.97 µM] | activation [2] 2.26% [at 6.97 µM] | activity change, negative = cytotoxicity [3] -2.18% [at 8.39 µM] | caspase activation [4] 0.203% [at 8.39 µM] | caspase-3/7 activation [6] 0.126% [at 8.39 µM] | activity change, negative = cytotoxicity [7] 4.68% [at 8.39 µM]

COC(=O)CCC(=O)O
inactive: outcome [1] | outcome [2] | Potency [3] | outcome [4] | Potency [5] | outcome [6] | Potency [7] | Potency [8]

CCCCOC(=O)[C@@H](C)Oc1ccc(Oc2ccc(C(F)(F)F)cn2)cc1
inactive: outcome [1] | outcome [2] | Potency [3] | outcome [4] | Potency [5] | outcome [6] | Potency [7] | Potency [8]

CCCCCCCCCCCCCCCCI
inactive: activity change, negative = cytotoxicity [1] 0.0425% [at 15.8 µM] | activation [2] 1.65% [at 15.8 µM] | activity change, negative = cytotoxicity [3] 1.52% [at 19 µM] | caspase activation [4] 0.99% [at 19 µM] | activity change, negative = cytotoxicity [5] 4.85% [at 19 µM] | caspase-3/7 activation [6] -0.405% [at 19 µM] | activity change, negative = cytotoxicity [7] 7.09% [at 19 µM] | activation [8] 0.718% [at 19 µM]

COC(/C=C(\C)CCC=C(C)C)OC
inactive: outcome [1] | outcome [2] | Potency [3] | outcome [4] | outcome [6] | Potency [7] | Potency [8]

O=c1[nH]c(=O)c2ccccc2o1
inactive: outcome [1] | outcome [2] | Potency [3] | outcome [4] | Potency [5] | outcome [6] | Potency [7] | Potency [8]

CNC(=O)NC
inactive: outcome [1] | outcome [2] | outcome [4] | Potency [5] | outcome [6] | Potency [7] | Potency [8]

C=C[Si](C)(C)O[Si](C)(C)C=C
inactive: outcome [1] | outcome [2] | Potency [3] | outcome [4] | Potency [5] | outcome [6] | Potency [7] | Potency [8]

CC(=O)OCCCc1ccccc1
inactive: outcome [1] | outcome [2] | Potency [3] | outcome [4] | Potency [5] | outcome [6] | Potency [7] | Potency [8]

CO[Si](CCCS)(OC)OC
inactive: outcome [1] | outcome [2] | Potency [3] | outcome [4] | Potency [5] | outcome [6] | Potency [7] | Potency [8]

COc1cc2c(Nc3ccc(Br)cc3F)ncnc2cc1OCC1CCN(C)CC1
inactive: outcome [1] | outcome [2] | Potency [3] | outcome [4] | Potency [5] | outcome [6] | Potency [7] | Potency [8]

O=c1cc(O)c(Cl)c[nH]1
inactive: outcome [1] | outcome [2] | Potency [3] | outcome [4] | Potency [5] | outcome [6] | Potency [7] | Potency [8]

CCN(CCC#N)c1ccccc1
inactive: outcome [1] | outcome [2] | Potency [3] | outcome [4] | outcome [6] | Potency [7] | Potency [8]

CC(C)(CO)[C@@H](O)C(=O)NCCCO
inactive: outcome [1] | outcome [2] | outcome [4] | Potency [5] | outcome [6] | Potency [7] | Potency [8]

CC(C)c1ccccc1O
inactive: outcome [1] | outcome [2] | Potency [3] | outcome [4] | Potency [5] | outcome [6] | Potency [7] | Potency [8]

CC(C)(c1ccc(Oc2ccc3c(c2)C(=O)OC3=O)cc1)c1ccc(Oc2ccc3c(c2)C(=O)OC3=O)cc1
inactive: outcome [1] | outcome [2] | Potency [3] | outcome [4] | outcome [6] | Potency [7]

O=P(O)(O)OCC(O)CO (stereo not given)
inactive: outcome [1] | outcome [2] | Potency [3] | outcome [4] | Potency [5] | outcome [6] | Potency [7] | Potency [8]

Cc1ccccc1C
inactive: outcome [1] | outcome [2] | Potency [3] | outcome [4] | outcome [6] | Potency [7] | Potency [8]

CCCCCCCCCOCC1CO1 (stereo not given)
inactive: outcome [1] | outcome [2] | outcome [4] | Potency [5] | outcome [6] | Potency [7]

C=C(C)[C@@H]1CC[C@@H](C)C[C@@H]1O
inactive: outcome [1] | outcome [2] | Potency [3] | outcome [4] | Potency [5] | outcome [6] | Potency [7] | Potency [8]

NCCc1ccn[nH]1
inactive: outcome [1] | outcome [2] | Potency [3] | outcome [4] | Potency [5] | outcome [6] | Potency [7] | Potency [8]

O=C(Nc1cccc(C2=NCCN2)c1)Nc1cccc(C2=NCCN2)c1
inactive: activity change, negative = cytotoxicity [1] -14.4% [at 15.8 µM] | activation [2] 0.662% [at 15.8 µM] | activity change, negative = cytotoxicity [3] 1.2% [at 19 µM] | activity change, negative = cytotoxicity [5] 4% [at 19 µM] | caspase-3/7 activation [6] 0.277% [at 19 µM] | activity change, negative = cytotoxicity [7] 2.76% [at 19 µM] | activation [8] -0.413% [at 19 µM]

CC(=O)N(CC(O)CO)c1c(I)c(C(=O)NCC(O)CO)c(I)c(C(=O)NCC(O)CO)c1I (stereo not given)
inactive: outcome [1] | outcome [2] | Potency [3] | outcome [4] | Potency [5] | outcome [6] | Potency [7] | Potency [8]
